# Source: PubChem
# Many of the other results were omitted from the sample, so hits are more common in it than they were.
# CD40 NFkB inh = CD40 pathway inhibition in BL2 cells. BL2 NF-kB luciferase reporter, CD40L-induced, 4 h. inhibition, % at 10 µM. hit rate 0.94% among 83,000. AID 1053188;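 active = mean inhibition of at least 50% with a set share of replicates also reaching that level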;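 also: 0% = neutral control wells and 100% = IKK inhibitor VII at 50 µM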
# * marks the source's active call; other numbers are inactive results; [ ] = another dose, or the depositor's remark.
SMILES,CD40 NFkB inh
Fc1ccccc1CNCCC(Cc1ccccc1)c1ccc2c(c1)OCO2 (configuration not stated),33*
C[C@@H]1CN([C@H](C)CO)C(=O)Cc2cc(NS(=O)(=O)c3ccc(F)cc3)ccc2O[C@@H]1CN(C)Cc1ccncc1,3[25 µM]
CC[C@H]1C/C=C\C[C@H](c2ccc(OC)cc2OC)NC(=O)[C@H](C)CC(=O)N1,-8[25 µM]
CC(C)OC(=O)N(C)C[C@@H]1OCc2ccccc2-c2ccccc2C(=O)N([C@H](C)CO)C[C@@H]1C,-6
N#C[C@@H]1[C@@H](c2ccccc2)[C@@H](CO)N1C(=O)c1cccnc1,5
Oc1ccc2ccccc2c1CNc1cnc2ccccc2c1,54*
N#C[C@@H]1[C@H](c2ccccc2-c2ccccc2)[C@@H](CO)N1C(=O)NC1CCCCC1,-5
CN(C)c1ccc2c(c1)[C@@H]1C[C@@H](CC(=O)NCc3ccccc3F)O[C@@H](CO)[C@@H]1O2,-5[25 µM]
O=C(C[C@@H]1C[C@H]2c3cc(NC(=O)NC4CCCCC4)ccc3O[C@H]2[C@@H](CO)O1)NC1CCCC1,-4
CC(C)NC(=O)Nc1ccc2c(c1)C(=O)N(C)C[C@H](C)[C@@H](CN(C)C(=O)OC(C)(C)C)O2,15
CO[C@@H](CN(C)Cc1cc(F)ccc1F)[C@H](C)CN(C(=O)Nc1ccc(C(F)(F)F)cc1)[C@H](C)CO,-9[25 µM]
c1ccc(OCCSc2nnc3sc4ccccc4n23)cc1,87*
COc1ccc(CN(C)C[C@@H]2Oc3ccc(NC(=O)Nc4c(C)noc4C)cc3C(=O)N([C@@H](C)CO)C[C@H]2C)cc1,-2[25 µM]
C[C@@H]1CN([C@H](C)CO)C(=O)c2cc(NS(=O)(=O)c3ccc(F)cc3)ccc2O[C@H]1CN(C)Cc1ccc(C(F)(F)F)cc1,20
N#C[C@H]1[C@@H](c2ccc(C#Cc3cccc(F)c3)cc2)[C@H](CO)N1C(=O)C1CC1,-1
CCN(CC(=O)Nc1ccc(NC(C)=O)cc1)C(=O)C1CCCN(C(=O)c2ccc(Cl)cc2)C1 (configuration not stated),28*
Cc1cc(-c2nc3ccccc3s2)ccc1N,56*
CC(=O)C1CCC2C3CCC4CC(OC(=O)CCC(=O)O)CCC4(C)C3C(=O)CC12C (configuration not stated),11
C[C@@H]1CN([C@H](C)CO)C(=O)c2c(c3ccccc3n2C)-c2ccccc2CO[C@H]1CN(C)S(=O)(=O)c1cccc(F)c1,2
Cc1ccc(-c2cc(C(=O)NCc3ccco3)c3ccccc3n2)o1,-10
O=C1/C(=C\c2ccc(Cl)c(Cl)c2)CN(C(=O)CCN2CCOCC2)C/C1=C/c1ccc(Cl)c(Cl)c1,74*
COc1cc2c(cc1OC)[C@@H]1Cc3ccc(OC)c(OC)c3CN1CC2,3
CN1C(=O)/C(=N\OC(=O)c2cccc3ccccc23)c2ccccc21,99*
CN(C)C(=O)[C@@H]1[C@@H](CO)[C@@H]2Cn3c(ccc(C4=CCCC4)c3=O)[C@H]1N2CC1CC1,5
C[C@@H]1CN([C@H](C)CO)C(=O)Cc2cc(NS(C)(=O)=O)ccc2O[C@@H]1CN(C)Cc1ccc(C(=O)O)cc1,-1
SMILES,CD40 NFkB inh
CN(C)CC(=O)N1[C@@H]2c3ccc(-c4cccnc4)c(=O)n3C[C@H]1[C@H](CO)[C@H]2C(=O)NC1CCCC1,1[25 µM]
C[C@H]1CCCCO[C@@H](CN(C)Cc2ccc(C(F)(F)F)cc2)[C@@H](C)CN([C@@H](C)CO)C(=O)c2cc(NC(=O)Nc3cccc4ccccc34)ccc2O1,18[25 µM]
C[C@H](CO)N1C[C@H](C)[C@H](CN(C)C(=O)Nc2ccccc2C(F)(F)F)OCc2ccccc2-c2c(n(C)c3ccccc23)C1=O,38[25 µM]
O=C(CC(F)(F)F)N1C[C@@H]2[C@H](c3ccccc31)[C@@H](CO)N2C(=O)C1CCCC1,4
O=C(Nc1ccccc1)c1cccc(N2CCCC2=O)c1,-43
CCCCCCCCCCCC1C(=O)C(=O)CC(=O)C1=O,0[25 µM]
C[C@@H]1C[C@H]2[C@@H]3C[C@H](F)C4=CC(=O)C=C[C@]4(C)[C@@]3(F)[C@@H](O)C[C@]2(C)[C@@]1(O)C(=O)COC(=O)C(C)(C)C,33
CSc1nc2ccccc2s1,2
CCOC(=O)c1nn(-c2ccc(F)cc2)c(=O)cc1OCC(=O)Nc1cccc(C)c1,12
O=C(Nc1ccccc1)N1CCCCN2[C@H](CO)[C@H](c3ccc(Br)cc3)[C@@H]2C1,21[25 µM]
CCNC(=O)[C@@H]1[C@@H](CO)[C@@H]2Cn3c(ccc(-c4ccncc4)c3=O)[C@@H]2N1Cc1ccc2c(c1)OCO2,-5[25 µM]
O=C(Cc1ccccn1)N1CC2(C1)[C@@H](c1ccccc1)[C@H](CO)N2C(=O)c1ccncc1,-7[25 µM]
C[C@H]1CN([C@@H](C)CO)C(=O)c2c(c3ccccc3n2C)-c2ccccc2CO[C@H]1CN(C)Cc1cccc(F)c1,12
CC(C)CC#Cc1ccc([C@@H]2[C@@H](CO)N3C(=O)CN(C(=O)Nc4cc(F)ccc4F)C[C@@H]23)cc1,28[25 µM]
O=C(Nc1ccc2c(c1)[C@@H]1C[C@H](CC(=O)N3CCc4ccccc4C3)O[C@@H](CO)[C@@H]1O2)c1ccc2c(c1)OCO2,-1[25 µM]
COC(=O)c1ccc(N)cc1O,26
CCCC#Cc1ccc2c(c1)[C@H]1[C@H](CCN1S(=O)(=O)c1ccc(C)cc1)[C@H](CO)N2C,-5[25 µM]
Cn1nnnc1SCC(=O)N1N=C(c2cccs2)CC1c1cccs1 (configuration not stated),-29
O=C(CCCc1ccccc1)NCCC1=CCCCC1,-60
O=C(Nc1ccc(C(F)(F)F)cc1)N1C[C@@H]2N[C@H](C1)C2c1ccc(/C=C/c2ccccc2)cc1 (some centres not stated),45
O=C(CN1CCOCC1)N[C@@H]1CC[C@@H](CCn2cc(C3CCCC3)nn2)O[C@H]1CO,2
COc1ccccc1NC(c1cccnc1)c1ccc2cccnc2c1O (configuration not stated),49*
CC(C)OC(=O)N(C)C[C@H]1OCc2ccccc2-c2ccccc2C(=O)N([C@H](C)CO)C[C@@H]1C,-10
CCCC(=O)N1CCC2(CC1)CN(Cc1ccc(Cl)cc1)[C@H](CO)c1[nH]c3cc(OC)ccc3c12,20[25 µM]
C[C@H]1CC(=O)N[C@H](c2ccccc2)C/C=C\C[C@H](c2ccc3c(c2)OCO3)NC1=O,3[25 µM]
SMILES,CD40 NFkB inh
CCc1csc(N2[C@@H](C#N)[C@@H](c3ccc(C#Cc4ccc(F)cc4)cc3)[C@@H]2CO)n1,20[25 µM]
O=C1OC(OC(=O)c2cccnc2Nc2cccc(C(F)(F)F)c2)c2ccccc21 (configuration not stated),85*[25 µM]
COc1ccccc1C#Cc1ccc([C@H]2[C@@H](C#N)N(C(=O)C3CC3)[C@H]2CO)cc1,-10
CC(C)c1cccc(NC(=O)C[C@H]2CC[C@H]3[C@@H](COc4ccc(NS(=O)(=O)c5ccccc5Cl)cc4C(=O)N3C)O2)c1,24[25 µM]
CC(=O)Nc1ccc2c(c1)-c1ccc(F)cc1C2,-6
O=C(COC(=O)c1cc([N+](=O)[O-])ccc1N1CCOCC1)Nc1cc(F)ccc1F,-10
CCc1cnc(N2[C@H](C#N)[C@@H](c3ccc(C#Cc4ccccc4F)cc3)[C@H]2CO)s1,-2[25 µM]
O=C(N1CCOCC1)N1CCN(S(=O)(=O)c2ccc(Cl)cc2)C1,6
